Laboratory results: PubChem BioAssay
Active and inactive are the calls of the source. Unless noted, no rule for the calls is given here.

How the values were obtained:
[1] = anti-His antibody binders, primary screen, artefact control for SMM control protein annotation, biochemical, small-molecule microarray, 635 nm fluorescence (AID 1128); settings: anti-His Alexa647 antibody binding, higher = more signal;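 also: score merges feature fluorescence with signal-to-noise for each printed compound spot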
[2] = test system: Human papillomavirus type 1a E7 protein (residues 1-88); assay: HPV1a E7 small-molecule binders, primary screen, biochemical, small-molecule microarray, residues 1-88, 635 nm (AID 1129); settings: small-molecule microarray binding, fluorescence 635 nm; higher = more signal
[3] = molecular target: Focal adhesion kinase 1 (Homo sapiens) (UniProt Q05397); assay: small-molecule microarray binders of FAK, primary screen, biochemical, 635/667 nm fluorescence, BSA, DTT (AID 1130); settings: PTK2 binding, 635 nm fluorescence, higher = more signal;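 also: composite of spot emission at 667 nm and signal to noise over triplicate slides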
[4] = test system: Fibrinogen (Alexa647-labelled); assay: fibrinogen binders on compound microarrays, profiling panel, artefact control for SMM control-protein annotation, biochemical, small-molecule microarray, 635/667 nm fluorescence (AID 1131); settings: fibrinogen-A647 binding fluorescence, higher = more signal;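 also: z-score merges 667 nm fluorescence with per-spot signal-to-noise over triplicate slides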
[5] = molecular target: Follistatin (Homo sapiens) (UniProt P19883); assay: follistatin binders on small-molecule microarrays, primary screen, biochemical, small-molecule microarray, 635/667 nm fluorescence (AID 1132); settings: FST binding, 635 nm fluorescence, higher = more signal
[6] = molecular target: Fibroblast growth factor 2 (Homo sapiens) (UniProt P09038); assay: FGF2 binders on small-molecule microarrays, primary screen, biochemical, small-molecule microarray, 635/667 nm fluorescence (AID 1133); settings: small-molecule microarray binding, FGF2, fluorescence 635/667; higher = more signal
[7] = mitochondrial membrane potential change in A549 cells, profiling panel, cell-based, JC-1 fluorescence, basal, 24 h, 100 nL (AID 1138); settings: higher = more signal;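 also: A549 lung adenocarcinoma cells under basal conditions with no added stimulus; test concentration not given here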
Lefty1 = Lefty1 binders on small-molecule microarrays, primary screen, biochemical, small-molecule microarray, 635/667 nm fluorescence (AID 1139); settings: small-molecule microarray binding, fluorescence 635/667; higher = more signal
[8] = test system: wheat germ agglutinin (Triticum aestivum), Alexa647-labelled; assay: wheat germ agglutinin binders on compound microarrays, profiling panel, artefact control for SMM control-protein annotation, biochemical, small-molecule microarray, 635/667 nm fluorescence (AID 1140); settings: WGA-A647 binding, 635 nm fluorescence, higher = more signal;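 also: score merges 667 nm feature emission with signal to noise over triplicate slides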
[9] = molecular target: Luciferin 4-monooxygenase (Photinus pyralis) (UniProt P08659); assay: firefly luciferase enzyme inhibitors, primary screen, biochemical, luminescence, purified enzyme, 2006 set (AID 1141); settings: SteadyGlo luminescence, 30 min, higher = more signal, called active from +8 up or from −8 down;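 also: cell-free assay with purified firefly luciferase at 100 ng per well in PBS; test concentration not given here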
[10] = test system: Wnt5a (protein binding on small-molecule microarray); assay: Wnt5a binders on small-molecule microarray, primary screen, biophysical, 635/667 nm fluorescence (AID 1142); settings: 635 nm fluorescence, higher = more signal;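 also: fluorescence read at 667 nm with signal to noise per printed feature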
[11] = cell viability in Huh7 cells, primary screen, cytotoxicity control for HCV replication inhibitor project, CellTiter-Glo luminescence, basal, 48 h (AID 1143); settings: Huh7 HCV replicon, higher = more signal, called active from +8 up or from −8 down;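 also: Huh7 hepatoma cells carrying a hepatitis C replication reporter with no stimulus; test concentration not given here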
[12] = P. aeruginosa biofilm formation inhibitors, primary screen, PAO1 strain, BacTiter-Glo luminescence, LB-PBS (AID 1144); settings: 12 h, higher = more signal
[13] = CREB reporter modulators without forskolin, primary screen, cell-based, PC12, CRE-LacZ reporter, unstimulated (AID 1145); settings: no forskolin, luminescence, 4.5 h, higher = more signal, called active from +8 up or from −8 down
[14] = CREB reporter modulators under forskolin, primary screen, cell-based, PC12, CRE-LacZ reporter, forskolin-stimulated (AID 1146); settings: luminescence, 4.5 h, higher = more signal, called active from +8 up or from −8 down;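 also: PC12 cells with 6xCRE LacZ reporter stimulated by forskolin 10 µM; beta-galactosidase reporter signal reflecting CREB driven transcription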
[15] = molecular target: Streptavidin (Streptomyces avidinii) (UniProt P22629); assay: streptavidin binders on small-molecule microarray, primary screen, artefact control for SMM compound annotation, biophysical, 635/667 nm fluorescence (AID 1147); settings: streptavidin binding, higher = more signal;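 also: signal reflects streptavidin binding to arrayed compounds as a control protein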
[16] = small-molecule binders of probe aInhba, primary screen, biochemical, small-molecule microarray, 635/667 nm fluorescence (AID 1148); settings: higher = more signal;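 also: score merges 667nm spot fluorescence with signal-to-noise for antibody binding to printed compounds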
Torsin-1A (Homo sapiens) [17] = molecular target: Torsin-1A (Homo sapiens) (UniProt O14656); assay: torsin A binders from cell lysate, primary screen, small-molecule microarray, wild-type, 635/667 nm (AID 1149); settings: COS7 hTOR1A-WT lysate, 635 nm fluorescence, higher = more signal
Torsin-1A (Homo sapiens) [18] = molecular target: Torsin-1A (Homo sapiens) (UniProt O14656); assay: small-molecule binders of mutant TOR1A in lysate, primary screen, cell lysate, small-molecule microarray, COS7 lysate, 635/667 nm fluorescence (AID 1150); settings: COS7 hTOR1A mutant lysate, 635 nm fluorescence, higher = more signal;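 also: score pools 667 nm emission and signal to noise measuring lysate protein binding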
[19] = test system: Sonic hedgehog protein (Shh); assay: small-molecule binders of Shh protein, primary screen, biochemical, small-molecule microarray, 635/667 nm fluorescence (AID 1151); settings: small-molecule microarray binding, 635 nm fluorescence; higher = more signal;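 also: Shh protein binding to compounds spotted on small-molecule microarray slides; score combines spot fluorescence intensity with signal-to-noise across triplicate slides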

Chain of Torsin-1A (Homo sapiens) (O14656 whole entry, looked up): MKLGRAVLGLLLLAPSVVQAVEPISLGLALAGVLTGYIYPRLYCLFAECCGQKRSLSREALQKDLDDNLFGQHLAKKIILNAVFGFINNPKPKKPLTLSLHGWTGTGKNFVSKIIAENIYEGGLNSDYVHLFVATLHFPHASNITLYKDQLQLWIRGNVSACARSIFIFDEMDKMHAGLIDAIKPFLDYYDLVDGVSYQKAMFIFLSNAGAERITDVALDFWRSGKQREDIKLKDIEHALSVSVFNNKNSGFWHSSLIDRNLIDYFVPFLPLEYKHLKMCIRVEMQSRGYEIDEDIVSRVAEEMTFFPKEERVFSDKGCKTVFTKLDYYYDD
Chain of Focal adhesion kinase 1 (Homo sapiens) (Q05397 whole entry, looked up): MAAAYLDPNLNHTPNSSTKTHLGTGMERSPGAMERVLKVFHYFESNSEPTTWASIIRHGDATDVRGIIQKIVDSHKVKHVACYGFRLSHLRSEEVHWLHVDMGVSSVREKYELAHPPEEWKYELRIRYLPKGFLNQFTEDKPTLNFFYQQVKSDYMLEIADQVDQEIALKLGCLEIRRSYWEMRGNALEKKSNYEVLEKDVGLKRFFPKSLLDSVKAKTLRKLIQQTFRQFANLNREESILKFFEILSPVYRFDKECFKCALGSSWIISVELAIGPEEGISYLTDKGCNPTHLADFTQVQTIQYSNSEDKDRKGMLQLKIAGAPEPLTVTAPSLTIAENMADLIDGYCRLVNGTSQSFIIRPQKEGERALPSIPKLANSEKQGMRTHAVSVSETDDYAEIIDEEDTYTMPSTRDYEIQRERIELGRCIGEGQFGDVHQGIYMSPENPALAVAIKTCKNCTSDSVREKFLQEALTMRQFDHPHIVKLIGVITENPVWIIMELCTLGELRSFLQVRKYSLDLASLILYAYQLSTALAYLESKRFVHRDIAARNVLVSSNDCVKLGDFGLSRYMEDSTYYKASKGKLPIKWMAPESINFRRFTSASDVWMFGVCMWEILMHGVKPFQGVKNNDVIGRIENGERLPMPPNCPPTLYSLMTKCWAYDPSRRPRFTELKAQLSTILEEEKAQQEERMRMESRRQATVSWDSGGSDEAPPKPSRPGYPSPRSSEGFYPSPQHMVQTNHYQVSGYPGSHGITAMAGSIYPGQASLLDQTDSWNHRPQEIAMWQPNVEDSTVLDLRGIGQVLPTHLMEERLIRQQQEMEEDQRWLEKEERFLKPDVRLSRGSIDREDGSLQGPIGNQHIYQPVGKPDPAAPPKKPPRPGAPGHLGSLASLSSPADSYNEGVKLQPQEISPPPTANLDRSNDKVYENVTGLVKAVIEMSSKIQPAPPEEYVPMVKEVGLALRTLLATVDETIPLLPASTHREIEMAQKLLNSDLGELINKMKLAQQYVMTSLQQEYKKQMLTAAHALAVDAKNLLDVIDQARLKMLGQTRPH
Chain of Luciferin 4-monooxygenase (Photinus pyralis) (P08659 whole entry, looked up): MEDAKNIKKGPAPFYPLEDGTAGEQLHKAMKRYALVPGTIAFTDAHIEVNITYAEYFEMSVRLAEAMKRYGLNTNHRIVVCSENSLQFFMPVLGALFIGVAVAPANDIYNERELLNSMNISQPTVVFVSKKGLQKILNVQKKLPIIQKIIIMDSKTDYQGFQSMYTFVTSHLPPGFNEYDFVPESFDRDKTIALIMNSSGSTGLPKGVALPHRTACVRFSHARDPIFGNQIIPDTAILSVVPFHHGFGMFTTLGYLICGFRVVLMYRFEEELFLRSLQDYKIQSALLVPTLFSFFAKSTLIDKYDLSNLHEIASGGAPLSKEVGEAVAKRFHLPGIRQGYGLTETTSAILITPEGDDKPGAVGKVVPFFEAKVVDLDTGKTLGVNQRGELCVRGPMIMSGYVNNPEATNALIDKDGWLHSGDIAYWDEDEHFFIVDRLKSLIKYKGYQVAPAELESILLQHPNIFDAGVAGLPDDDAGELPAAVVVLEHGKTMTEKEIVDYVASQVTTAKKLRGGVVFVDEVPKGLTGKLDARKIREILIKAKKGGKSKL
Chain of Fibroblast growth factor 2 (Homo sapiens) (P09038 whole entry, looked up): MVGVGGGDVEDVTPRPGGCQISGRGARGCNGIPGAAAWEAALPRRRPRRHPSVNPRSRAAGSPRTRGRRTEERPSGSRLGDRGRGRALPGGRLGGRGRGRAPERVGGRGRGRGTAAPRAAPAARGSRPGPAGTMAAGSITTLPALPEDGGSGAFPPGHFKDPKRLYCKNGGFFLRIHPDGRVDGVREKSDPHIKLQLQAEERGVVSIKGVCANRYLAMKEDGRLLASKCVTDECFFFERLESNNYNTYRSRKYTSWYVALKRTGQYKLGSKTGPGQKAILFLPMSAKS
Chain of Streptavidin (Streptomyces avidinii) (P22629 whole entry, looked up): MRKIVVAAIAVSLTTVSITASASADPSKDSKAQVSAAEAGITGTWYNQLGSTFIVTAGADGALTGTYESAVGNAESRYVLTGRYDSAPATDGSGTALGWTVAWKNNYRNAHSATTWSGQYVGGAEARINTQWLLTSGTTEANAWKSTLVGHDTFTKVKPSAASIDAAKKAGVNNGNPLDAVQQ
Chain of Follistatin (Homo sapiens) (P19883 whole entry, looked up): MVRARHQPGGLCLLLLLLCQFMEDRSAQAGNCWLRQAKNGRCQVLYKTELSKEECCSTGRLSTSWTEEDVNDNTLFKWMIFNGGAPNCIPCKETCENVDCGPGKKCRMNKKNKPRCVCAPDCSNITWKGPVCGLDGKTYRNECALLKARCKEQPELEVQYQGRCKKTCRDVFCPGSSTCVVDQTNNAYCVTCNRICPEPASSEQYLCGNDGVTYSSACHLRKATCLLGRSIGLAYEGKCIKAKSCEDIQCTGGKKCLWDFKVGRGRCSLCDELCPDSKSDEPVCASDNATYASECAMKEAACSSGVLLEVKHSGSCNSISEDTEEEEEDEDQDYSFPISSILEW

Structure (SMILES) | composite z-score [1] | composite z-score [2] | composite z-score [3] | composite z-score [4] | composite z-score [5] | composite z-score [6] | z-score [7] | composite z-score (Lefty1) | composite z-score [8] | z-score [9] | composite z-score [10] | z-score [11] | z-score [12] | z-score [13] | z-score [14] | composite z-score [15] | composite z-score [16] | composite z-score (Torsin-1A (Homo sapiens) [17]) | composite z-score (Torsin-1A (Homo sapiens) [18]) | composite z-score [19]
C=CC[C@H](OC(=O)Nc1ccc(OC)cc1)c1ccc(O)c2ccccc12 | 1.15 | 1.16 | 0.531 | 0.305 | 1.3 | 1.64 | -1.43 | 0.907 | 0.616 | -6.26 (inactive) | 0.49 | -4.26 (inactive) | -1.4 (inactive) | 0.935 (inactive) | 5.57 (inactive) | 0.855 | 0.0275 | 0.51 | 0.696 | 1.66
C=C(C(=O)CC[C@H](OC(C)=O)c1cccc(OCCO)c1)C(C)C | -0.734 | -1.35 | -0.311 | -0.0681 | -0.791 | -0.883 | -0.6 | -0.638 | 0.335 | -0.0654 (inactive) | -0.161 | -3.05 (inactive) | -0.0576 (inactive) | 0.798 (inactive) | 1.04 (inactive) | -0.608 | -0.0719 | -0.34 | -0.241 | 0.144
COc1c(C)cc(-c2cc3c(c(-c4ccccc4)n2)[Si](C(C)C)(C(C)C)OC3)cc1C | 0.188 | -0.892 | -0.353 | 0.363 | 0.134 | 0.514 | 0.439 | -0.135 | 0.245 | 0.411 (inactive) | 0.0775 | 0.109 (inactive) | -0.661 (inactive) | -0.491 (inactive) | -0.478 (inactive) | 0.657 | -0.0313 | 0.124 | -0.402 | 0.513
COCCOC(=O)N1C(=O)[C@@]2(c3cc(C#CC4=CCCCC4)ccc31)[C@H](c1ccc(O)cc1)N1[C@H](c3ccccc3)[C@H](c3ccccc3)OC(=O)[C@H]1[C@@H]2C(=O)Nc1nc2ccccc2s1 | 0.494 | 1.21 | 0.822 | 0.93 | 0.862 | 1.08 | -1.94 | 1.52 | 0.657 | -0.946 (inactive) | 0.365 | -0.799 (inactive) | -0.424 (inactive) | 0.476 (inactive) | 2.17 (inactive) | 1.18 | 0.52 | 0.776 | 0.89 | 1.73
COc1ccc([Si](C)(C)[C@H]2[C@H](CCn3cc([C@H](O)c4ccccc4)nn3)O[C@@]3(C(=O)N(Cc4cccc(N5C(=O)c6cccc7cccc5c67)c4)c4ccccc43)[C@@H]2C)cc1 | -0.953 | -0.859 | -0.435 | -0.678 | -1.64 | -1.03 | 0.647 | -1.36 | -0.76 | 0.119 (inactive) | -0.302 | -3.31 (inactive) | 0.789 (inactive) | -0.142 (inactive) | 1.01 (inactive) | -0.713 | -0.176 | -0.601 | -0.437 | -0.0819
COC(=O)c1c(CC[C@@H](CO)NC(=O)N[C@H](Cn2cc(-c3ccccc3C)nn2)C(C)C)oc(C(C)=O)c1C(=O)OC | 0.0233 | -0.0523 | 0.14 | 0.335 | -0.505 | -0.37 | -0.704 | -0.0683 | 0.567 | 0.379 (inactive) | -0.338 | -2.66 (inactive) | -0.673 (inactive) | 1.5 (inactive) | -0.644 (inactive) | -0.0581 | -0.003 | -0.123 | -0.171 | -0.272
O=C1O[C@@H](c2ccccc2)[C@@H](c2ccccc2)N2[C@@H](c3ccc(O)cc3)[C@]3(C(=O)Nc4ccc(C#CCCO)cc43)[C@@H](C(=O)NC[C@H](O)c3ccccc3)[C@H]12 | 0.206 | -0.386 | -0.141 | -1.38 | -0.162 | -1.11 | -1.57 | 0.0328 | 1.12 | 0.411 (inactive) | -0.738 | 0.058 (inactive) | 0.142 (inactive) | -1.15 (inactive) | -0.869 (inactive) | -0.791 | -0.128 | -0.664 | 0.229 | 0.304
CCOC(=O)C[C@H]1[C@H](OC(=O)c2ccc(C(=O)c3ccccc3)cc2)[C@@H](NC(=O)c2ccc3ccccc3c2)c2cc(OCCCO)ccc2N1C(=O)c1ccccc1 | 0.405 | 1.13 | 0.287 | 0.73 | 0.599 | 0.436 | 0.315 | 1.14 | 1.1 | -0.204 (inactive) | 0.173 | -0.0506 (inactive) | -0.0382 (inactive) | 0.0777 (inactive) | -0.506 (inactive) | 0.849 | -0.105 | 0.196 | 0.321 | 0.867
CC(C)(C)OC(=O)CC[C@]1(C(=O)NCCN2CCOCC2)N=C(c2ccc(OCCCO)cc2)O[C@H]1c1ccccc1 | 2.21 | 0.358 | 0.75 | 0.955 | -0.0269 | -0.397 | 1.21 | -0.964 | 0.391 | -1.16 (inactive) | 0.298 | 0.268 (inactive) | -0.375 (inactive) | -0.174 (inactive) | -0.266 (inactive) | 0.541 | 0.165 | -0.357 | 0.833 | -1.23
